Bioassay records (PubChem)
TGFb inhibitor: qHTS for Inhibitors of TGF-b; HepG2 CAGA-GFP TGF-b/SMAD3 reporter, GFP fluorescence, 18 h; TGF-beta stimulated, 500 pg/mL final; Potency, µM (top dose mostly 46.1 µM), most hits filed as inhibitors; actives 1.2% (n = 410,000); further: nearly all actives have a fitted effect of over 65% in size
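HEPG2 CAGA-GFP reporter cells (1000/well, DMEM with 1% FBS) received compounds, then recombinant TGF-beta at 500 pg/mL final for 18 hours at 37 degrees C. Per-cell GFP summed per well was normalised to unstimulated and stimulated DMSO controls before curve fitting.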
DT40 TDP1 no CPT: qHTS for Inhibitors of human tyrosyl-DNA phosphodiesterase 1 (TDP1): qHTS in cells in absence of CPT. DT40 Tdp1-/- hTDP1 cells, no CPT, ATP luminescence, 48 h. AID 686978, 2013. Potency, µM (series often up to 46.2 µM), actives largely listed as inhibitors. actives 15% (n = 420,000); further: nearly all actives have a fitted effect of over 55% in size
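Growth kinetics read by CellTiter-Glo luminescence after ≥48 hr at 37 °C. Cells: DT40 Tdp1-/- stably carrying human TDP1, 400 per well, compound exposure in the absence of CPT (DMSO vehicle).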
HepG2 tox: qHTS for Inhibitors of TGF-b: Cytotox Counterscreen. HepG2 CAGA-GFP viability, ATP luminescence, 18 h. Potency, µM (series often up to 46.1 µM), hits mostly cytotoxic. actives 0.76% (n = 410,000). AID 588856, 2011
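HepG2 CAGA-GFP cells (1000/well, DMEM with 1% FBS) received compound, then TGF-beta at 500 pg/mL final, and were incubated 18 hours at 37 degrees C. Viability was read by CellTiter-Glo luminescence. Media-only wells were set as complete cell-killing and DMSO as no toxicity.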
DT40 TDP1 CPT: qHTS for Inhibitors of human tyrosyl-DNA phosphodiesterase 1 (TDP1): qHTS in cells in presence of CPT | chicken DT40 Tdp1-/-;hTDP1 cells + 20 nM CPT, ATP luminescence, 48 h | Potency, µM (doses to about 46.2 µM), hits mostly inhibitors | actives 12% (n = 420,000) | AID 686979, 2013; further: nearly all actives have a fitted effect of over 55% in size
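Chicken DT40 Tdp1-/- cells stably complemented with human TDP1 were seeded at 400 cells/well in medium containing 20 nM camptothecin, exposed to pin-transferred compounds, and grown at 37 °C for at least 48 hr. Viability was read as ATP luminescence.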
IL1B secr inh: qHTS for Inhibitors of Inflammasome Signaling: IL-1-beta AlphaLISA Primary Screen; THP-1 LPS/ATP IL-1B secretion, AlphaLISA, 16 h; stronger effect = lower value; actives 4.7% (n = 360,000); activity change, % at 57.5 µM; in the data active means activity change below about -50%; inconclusive means mostly about -30% to -49%
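THP-1 cells pretreated 1 hr with compounds (up to 57.5 uM final), then stimulated with LPS (250 ng/mL final) plus ATP (1.25 mM final); secreted IL-1B measured by AlphaLISA after 16 hr, decreased signal indicating inhibition.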
S-ASM inh: Inhibitors of Secretory Acid Sphingomyelinase (S-ASM): qHTS; placental ASM, HMU-PC fluorogenic substrate, 60 min; Potency, µM (highest dose often 57.5 µM), usual class: inhibitors; actives 0.006% (n = 340,000)
Target sequence (P17405 47-631 limits assumed): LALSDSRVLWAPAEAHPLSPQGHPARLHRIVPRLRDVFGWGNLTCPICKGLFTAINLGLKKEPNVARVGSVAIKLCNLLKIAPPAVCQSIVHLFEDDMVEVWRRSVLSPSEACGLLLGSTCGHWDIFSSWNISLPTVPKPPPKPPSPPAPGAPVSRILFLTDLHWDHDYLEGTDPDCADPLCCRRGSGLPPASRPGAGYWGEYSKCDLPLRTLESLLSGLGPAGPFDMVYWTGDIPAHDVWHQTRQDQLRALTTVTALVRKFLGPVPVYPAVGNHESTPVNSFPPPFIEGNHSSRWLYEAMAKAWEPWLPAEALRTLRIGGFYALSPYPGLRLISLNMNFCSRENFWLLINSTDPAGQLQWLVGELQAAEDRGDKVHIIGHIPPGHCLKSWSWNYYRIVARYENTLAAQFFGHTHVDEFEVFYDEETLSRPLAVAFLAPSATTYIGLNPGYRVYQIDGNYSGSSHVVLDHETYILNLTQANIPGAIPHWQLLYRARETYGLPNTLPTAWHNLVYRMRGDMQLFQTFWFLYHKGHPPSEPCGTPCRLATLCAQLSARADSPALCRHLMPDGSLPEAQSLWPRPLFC
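HMU-PC0 cleavage (9 uM final) by human placental ASM, 60 min at 37 °C following 10 min compound exposure at RT; stopped at pH 10, fluorescence Ex 386/Em 447 nm.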
Each line names hits and unclear results; the compound was inactive in the other large screens. Only some compounds are listed: those with a hit (about 19% of all), similar ones and a draw of the others. Unless noted, the call rests on the fitted dose curve; in most records, active means well fitted curve in the direction sought with a large enough effect; inconclusive means small, poorly fitted or top-dose-only effect, or another doubt; inactive means no such curve, though single readings can be large; an effect the other way counts as inactive or inconclusive.

COc1ccc(Cl)cc1N1CCN(CCNC(=O)Nc2ccccc2C)CC1	TGFb inhibitor inconclusive, IL1B secr inh -77
CCOC(=O)Cc1csc(/N=C/c2c(O)n(-c3ccc(C)cc3C)c(=O)c3ccccc23)n1	DT40 TDP1 no CPT 16.4µM, DT40 TDP1 CPT inconclusive
COc1cc(C=O)ccc1Oc1nc(Nc2ccc(F)cc2F)nc(N2CCOCC2)n1	DT40 TDP1 no CPT inconclusive, DT40 TDP1 CPT inconclusive, IL1B secr inh -56
COCCCNC(=O)c1ccc([N+](=O)[O-])cc1	none
CCn1c(-c2cccc(OC)c2)nc2cc(NC(C)=O)cc(C(=O)N3CCCC(C(C)=O)C3)c21 (configuration not stated)	none (no result: TGFb inhibitor, HepG2 tox, IL1B secr inh, S-ASM inh)
CCCNC(=O)c1cc2c(c(-c3cccc(-c4ccc(F)cc4)c3)n1)[C@@H](CCO)N(S(=O)C(C)(C)C)C2 (some centres not stated)	TGFb inhibitor 15.8µM, DT40 TDP1 no CPT inconclusive, DT40 TDP1 CPT inconclusive (no result: S-ASM inh)
CCOc1ccc(S(=O)(=O)NCCC(=O)Nc2cccc(C(=O)OC)c2)cc1	IL1B secr inh -74
Cc1csc(NC(=O)CSCc2c(C)noc2C)n1	none
COc1ccc(-c2nc3ccccc3n3c(-c4ccccc4)c4c(=O)n(C)c(=O)n(C)c4c23)cc1	none (no result: IL1B secr inh, S-ASM inh)
CC(C)(C)S(=O)N1Cc2cc(C(=O)NCc3ccc4c(c3)OCO4)nc(-c3cccc(-c4ccncc4)c3)c2[C@H]1CCO (some centres not stated)	DT40 TDP1 no CPT inconclusive, DT40 TDP1 CPT inconclusive, IL1B secr inh inconclusive (no result: S-ASM inh)
CCOC(=O)c1cc(OC)c2cccc(CN3CCC(C)(C(=O)NCCOC)C3)c2c1 (configuration not stated)	DT40 TDP1 no CPT inconclusive, DT40 TDP1 CPT inconclusive (no result: S-ASM inh)
Cc1cc(NC(=O)CCC(=O)N(c2ccccc2)C(C(=O)NC2CCCC2)c2ccccc2C)no1 (configuration not stated)	DT40 TDP1 no CPT inconclusive
O=c1[nH]c(C2CCN(S(=O)(=O)c3ccc4c(c3)OCCO4)CC2)nc2c1nnn2Cc1ccc(F)cc1	DT40 TDP1 CPT inconclusive
CC(=O)NCCNC(=O)c1cnn(-c2nccc(-c3cc(C)sc3C)n2)c1C	DT40 TDP1 CPT inconclusive (no result: TGFb inhibitor, HepG2 tox, IL1B secr inh, S-ASM inh)
CCCCCCc1cc2cc(/C(N)=N/NC(=O)c3ccncc3)c(=O)oc2cc1O	DT40 TDP1 no CPT 11.6µM, DT40 TDP1 CPT inconclusive
COCCN(C(=O)COC(=O)CSc1ccc(Cl)cc1)c1c(N)n(Cc2ccccc2)c(=O)[nH]c1=O	none
Cc1ccc(C)c(-n2c(C)cc(/C=N/NC(=O)c3c(C)nc4cc(C)ccn34)c2C)c1	DT40 TDP1 no CPT 21µM, DT40 TDP1 CPT inconclusive
O=C(NCCc1ccccc1)C(c1cccs1)N(C(=O)CCl)c1ccc(Cl)cc1 (configuration not stated)	TGFb inhibitor 11µM, DT40 TDP1 no CPT 1.6µM, HepG2 tox 10µM, DT40 TDP1 CPT 1.8µM, IL1B secr inh -98
CCOC(=O)C1(Cc2ccccc2C)CCCN(C(=O)CCn2nccc2C)C1 (configuration not stated)	DT40 TDP1 no CPT 13µM, DT40 TDP1 CPT inconclusive
COc1ccc(C(O)c2nc(-c3cccc(F)c3)cs2)cc1 (configuration not stated)	DT40 TDP1 no CPT inconclusive, DT40 TDP1 CPT 16µM, IL1B secr inh -93 (no result: S-ASM inh)
Cc1onc(C(=O)N2CCN(C(c3ccccc3)c3ccccc3)CC2)c1[N+](=O)[O-]	DT40 TDP1 no CPT inconclusive, DT40 TDP1 CPT inconclusive, IL1B secr inh -98.7
COc1ccc(N2CCN(C(c3ccc(F)cc3)c3sc4nc(-c5ccco5)nn4c3O)CC2)cc1 (configuration not stated)	TGFb inhibitor inconclusive, DT40 TDP1 no CPT inconclusive (no result: IL1B secr inh, S-ASM inh)
